Source: PubChem BioAssay (Tox21)
Inconclusive results are not listed. Active and inactive are the calls of the source. Unless noted, calls come from the whole dose curve; as a rule, active = well fitted curve in the direction sought with a large enough effect in the repeat runs; inconclusive = weak or mixed curves; inactive = no such curve, though single readings can be large; an effect the other way counts as inactive or inconclusive.

Experiments:
[1] = qHTS assay to identify small molecule agonists of the estrogen receptor alpha (ER-alpha) signaling pathway in the presence of an antagonist - cell viability counter screen (AID 1259386);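 note: series mostly up to about 92 µM; cells exposed to compounds for 22 h at 37 °C before the viability read; nearly all actives have a fitted effect of over 30% in size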
In short: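 Cells are starved of estrogens for 5 days in charcoal-stripped serum, seeded for 24hr and co-treated with ICI-182,780 (10.0nM final) and test compounds. After 22hr at 37C, viability is read as CellTiter-Fluor fluorescence.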

[2] = target: Progesterone receptor (Homo sapiens) (UniProt P06401); assay: qHTS assay to identify small molecule agonists of the progesterone receptor (PR) signaling pathway (AID 1346784; calls by dose curve; note: nearly all actives have a fitted effect of over 30% in size)
Sequence of Progesterone receptor (Homo sapiens) (P06401 whole entry, looked up): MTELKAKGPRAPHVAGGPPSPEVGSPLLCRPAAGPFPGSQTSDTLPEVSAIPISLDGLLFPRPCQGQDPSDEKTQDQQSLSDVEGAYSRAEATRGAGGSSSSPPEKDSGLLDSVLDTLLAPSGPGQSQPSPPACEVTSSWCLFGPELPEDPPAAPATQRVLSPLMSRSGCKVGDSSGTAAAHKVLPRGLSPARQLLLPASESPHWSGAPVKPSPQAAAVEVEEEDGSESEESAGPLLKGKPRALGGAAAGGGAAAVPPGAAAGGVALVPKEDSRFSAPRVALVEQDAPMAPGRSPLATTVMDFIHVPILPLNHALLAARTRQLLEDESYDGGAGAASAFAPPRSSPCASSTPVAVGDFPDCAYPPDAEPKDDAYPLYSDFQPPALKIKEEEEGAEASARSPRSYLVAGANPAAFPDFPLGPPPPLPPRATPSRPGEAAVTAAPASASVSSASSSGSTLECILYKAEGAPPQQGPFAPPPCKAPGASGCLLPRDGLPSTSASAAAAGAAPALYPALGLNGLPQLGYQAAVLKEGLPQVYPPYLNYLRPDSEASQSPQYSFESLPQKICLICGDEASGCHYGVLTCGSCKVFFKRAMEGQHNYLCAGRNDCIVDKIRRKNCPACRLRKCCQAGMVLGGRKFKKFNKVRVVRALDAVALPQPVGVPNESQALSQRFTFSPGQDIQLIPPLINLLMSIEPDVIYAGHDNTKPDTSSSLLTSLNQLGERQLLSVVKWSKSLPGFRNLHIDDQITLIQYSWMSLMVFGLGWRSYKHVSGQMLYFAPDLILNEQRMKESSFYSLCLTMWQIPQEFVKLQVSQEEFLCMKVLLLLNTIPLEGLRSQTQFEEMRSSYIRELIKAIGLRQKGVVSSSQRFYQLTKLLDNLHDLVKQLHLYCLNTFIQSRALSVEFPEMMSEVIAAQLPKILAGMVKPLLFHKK
In short: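 Fluorescence from LiveBLAzer B/G FRET substrate cleavage (2 hr, RT) reported PR activation in PR-UAS-bla HEK 293T cells treated 16 hr at 37C/5% CO2 with compounds; medium contained 2% charcoal-stripped FBS.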

[3] = target: Progesterone receptor (Homo sapiens) (UniProt P06401); assay: qHTS assay to identify small molecule antagonists of the progesterone receptor (PR) signaling pathway (AID 1346795; active = well fitted inhibition curve with a large enough effect in the signal ratio in the repeat runs, not every such curve was filed as active; the % refers to the signal ratio)
In short: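 Fluorescence intensity measured 2 hr after adding beta-lactamase FRET substrate to PR-UAS-bla HEK293T cells that had been co-treated 16 hr with compound and 1 nM R5020 (final concentration) in 2% charcoal-stripped FBS.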

[4] = qHTS assay to identify small molecule antagonists of the progesterone receptor (PR) signaling pathway - cell viability counter screen (AID 1346798); note: series mostly up to about 92 µM; nearly all actives have a fitted effect of over 50% in size
In short: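 CellTiter-Glo luminescence; PR-UAS-bla HEK293T, 3,000 cells/well; compound + R5020, 16 hr, 37C/5% CO2; 30 min RT before read.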

[5] = qHTS assay to identify small molecule agonists of the progesterone receptor (PR) signaling pathway - cell viability counter screen (AID 1346799; calls by dose curve; note: nearly all actives have a fitted effect of over 45% in size)
In short: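 In parallel with the beta-lactamase readout, cytotoxicity toward PR-UAS-bla HEK293T cells was measured by CellTiter-Glo luminescence following 16 hr compound incubation in 2% charcoal-stripped FBS medium.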

[6] = qHTS assay to identify small molecule antagonists of the TGF-beta/Smad signaling pathway - cell viability counter screen (AID 1346824); note: nearly all actives have a fitted effect of over 50% in size
In short: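 SBE-bla HEK 293T cells, incubated overnight, then compound plus 0.25 ng/mL TGF-beta1 (stock added) for 5 hr at 37 C. Viability was read in the same wells by CellTiter-Glo luminescence after 30 min at room temperature.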

[7] = qHTS assay to identify small molecule agonists of the TGF-beta/Smad signaling pathway - cell viability counter screen (AID 1346829); note: top concentration of the series differs between compounds; nearly all actives have a fitted effect of over 45% in size
In short: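 Same-well cytotoxicity: CellTiter-Glo added after the 2 hr room-temperature beta-lactamase substrate step, luminescence measured 30 min later; cells had 5 hr of compound at 37 C.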

[8] = qHTS assay to identify small molecule agonists of the TGF-beta/Smad signaling pathway (AID 1346859; active = well fitted activation curve with a large enough effect in the signal ratio in the repeat runs, not every such curve was filed as active; the % refers to the signal ratio; note: series mostly up to about 77 µM)
In short: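 After overnight seeding, SBE-bla HEK 293T cells are dosed with compounds in DMSO and kept 5 hr at 37 C, 5% CO2. LiveBLAzer-type FRET substrate is then applied for 2 hr at room temperature.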

[9] = target: Thyrotropin-releasing hormone receptor (Homo sapiens) (UniProt P34981); assay: qHTS assay to identify small molecule antagonists of the thyrotropin-releasing hormone receptor (TRHR) signaling pathway (AID 1346877; active = well fitted inhibition curve with a large enough effect in the repeat runs, not every such curve was filed as active; note: series mostly up to about 51 µM)
Sequence of Thyrotropin-releasing hormone receptor (Homo sapiens) (P34981 whole entry, looked up): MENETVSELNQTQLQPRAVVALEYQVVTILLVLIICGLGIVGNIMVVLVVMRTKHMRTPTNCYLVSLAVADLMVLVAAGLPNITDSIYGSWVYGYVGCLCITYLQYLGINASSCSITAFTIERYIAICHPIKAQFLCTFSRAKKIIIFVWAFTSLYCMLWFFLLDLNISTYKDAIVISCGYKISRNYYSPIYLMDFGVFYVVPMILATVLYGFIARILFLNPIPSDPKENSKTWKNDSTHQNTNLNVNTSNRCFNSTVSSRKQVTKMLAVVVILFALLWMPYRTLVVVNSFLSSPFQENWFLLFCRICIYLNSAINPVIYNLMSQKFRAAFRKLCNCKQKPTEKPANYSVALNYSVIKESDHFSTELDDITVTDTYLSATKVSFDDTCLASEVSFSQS
In short: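 Cells (TRHR-HEK293) are plated and kept 18 h at 37 °C/5% CO2. A calcium-sensitive dye is added for 2 h, compound follows for 5 min at room temperature, and TRH is then given at 1 nM final.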

[10] = target: Thyrotropin-releasing hormone receptor (Homo sapiens) (UniProt P34981); assay: qHTS assay to identify small molecule agonists of the thyrotropin-releasing hormone receptor (TRHR) signaling pathway (AID 1346891; calls by dose curve;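 note: HEK293 cells expressing TRHR with calcium dye readout; series mostly up to about 58 µM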)
In short: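 Compounds were tested as agonists at 15 concentrations, in triplicate, on TRHR-Hek293 cells; calcium-sensitive dye fluorescence was recorded for 3 min following addition.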

[11] = Human pregnane X receptor (PXR) small molecule agonists, qHTS cell viability counter screen (AID 1346977); note: nearly all actives have a fitted effect of over 50% in size
In short: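 Viability counter screen: CellTiter-Fluor signal in PXR-Luc HepG2 cells, 24hr compound exposure, 37C, 5% CO2.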

[12] = Caspase-3/7 induction in HepG2 cells by small molecules, qHTS assay (AID 1346978); note: nearly all actives have a fitted effect of over 15% in size
In short: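 Wild-type HepG2 cells, 2,000/well, settled 5 hr at 37 C and 5% CO2, then compound-treated for 17 hr; caspase-3/7 activity read by luminescent Caspase-Glo 3/7 after 30 min at room temperature.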

[13] = Caspase-3/7 induction in CHO-K1 cells by small molecules, qHTS cell viability counter screen (AID 1346979); note: nearly all actives have a fitted effect of over 35% in size
In short: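 Viability readout by fluorescence (CellTiter-Fluor) on wild-type CHO-K1 cells exposed for 16hr at 37C and 5% CO2 to compounds delivered in DMSO; reagent incubated 1hr before reading.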

[14] = Caspase-3/7 induction in CHO-K1 cells by small molecules, qHTS assay (AID 1346980); note: nearly all actives have a fitted effect of over 15% in size
In short: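 Wild-type CHO-K1 cells exposed to compounds for 17hr at 37 C, 5% CO2. Caspase-3/7 activity then measured by Caspase-Glo 3/7 luminescence after 30min at room temperature.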

[15] = Caspase-3/7 induction in HepG2 cells by small molecules, qHTS cell viability counter screen (AID 1346981); note: series mostly up to about 92 µM; nearly all actives have a fitted effect of over 30% in size
In short: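 Steps: seed 2,000 HepG2 cells per well; incubate 5 hr at 37 C; pin-add compounds in DMSO; incubate 16 hr; add CellTiter-Fluor; after 1 hr at 37 C and 5% CO2, read fluorescence.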

[16] = target: Nuclear receptor subfamily 1 group I member 2 (Homo sapiens) (UniProt O75469); assay: Human pregnane X receptor (PXR) small molecule agonists, qHTS assay (AID 1346982); note: nearly all actives have a fitted effect of over 35% in size
Sequence of Nuclear receptor subfamily 1 group I member 2 (Homo sapiens) (O75469 whole entry, looked up): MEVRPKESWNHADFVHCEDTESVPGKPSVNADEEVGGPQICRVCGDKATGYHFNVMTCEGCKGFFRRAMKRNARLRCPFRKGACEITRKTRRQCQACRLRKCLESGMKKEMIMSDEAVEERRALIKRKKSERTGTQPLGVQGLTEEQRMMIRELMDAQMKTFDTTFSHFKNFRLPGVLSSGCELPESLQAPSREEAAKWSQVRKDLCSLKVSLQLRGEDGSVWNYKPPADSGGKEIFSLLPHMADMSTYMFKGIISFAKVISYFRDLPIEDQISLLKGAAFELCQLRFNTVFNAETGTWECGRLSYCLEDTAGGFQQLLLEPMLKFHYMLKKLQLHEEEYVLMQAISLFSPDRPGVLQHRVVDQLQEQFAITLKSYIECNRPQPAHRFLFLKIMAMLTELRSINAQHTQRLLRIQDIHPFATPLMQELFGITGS
In short: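 Agonist mode qHTS: PXR-Luc HepG2 cells plated 5 hr before DMSO-dissolved compounds were pinned in, cultured 24 hr at 37 C, 5% CO2; ONE-Glo luminescence readout.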

[17] = target: Nuclear receptor subfamily 1 group I member 2 (Rattus norvegicus) (UniProt Q9R1A7); assay: Rat pregnane X receptor (rPXR) activation by small molecules, qHTS assay (AID 1346983); conditions: rPXR luciferase reporter cells, One-Glo luminescence, 24 h; stronger effect = higher value; note: nearly all actives have a fitted effect of over 20% in size
Sequence of Nuclear receptor subfamily 1 group I member 2 (Rattus norvegicus) (Q9R1A7 whole entry, looked up): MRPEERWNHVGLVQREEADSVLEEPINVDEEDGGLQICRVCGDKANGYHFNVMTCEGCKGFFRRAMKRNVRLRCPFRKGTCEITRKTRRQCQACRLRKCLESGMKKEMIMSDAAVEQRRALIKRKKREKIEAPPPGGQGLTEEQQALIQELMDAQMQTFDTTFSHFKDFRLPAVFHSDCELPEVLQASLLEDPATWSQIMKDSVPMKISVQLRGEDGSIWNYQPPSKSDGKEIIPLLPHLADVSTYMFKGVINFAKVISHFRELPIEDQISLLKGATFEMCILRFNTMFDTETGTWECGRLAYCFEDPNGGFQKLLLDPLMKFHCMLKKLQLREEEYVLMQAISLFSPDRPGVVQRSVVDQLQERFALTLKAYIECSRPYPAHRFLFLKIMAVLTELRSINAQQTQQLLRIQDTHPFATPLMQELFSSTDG
In short: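 Cell-based rPXR activation assay: rPXR cells, 2,000 per well, rested 5hr at 37 C, then exposed to compounds in DMSO for 24 hr at 37 C. Luciferase activity read by One-Glo luminescence after 30 min at room temperature.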

[18] = target: Nuclear receptor subfamily 1 group I member 2 (Homo sapiens) (UniProt O75469); assay: CYP3A4 induction through human pregnane X receptor (PXR) by small molecules, qHTS assay (AID 1346984); note: nearly all actives have a fitted effect of over 40% in size
In short: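 Steps: seed DPX-2 cells, 5 hr at 37C; pin-transfer compounds; 24 hr at 37C; add Luciferin-IPA (3uM final), 3 hr at 37C; add One-Glo, 30 min RT; read luminescence.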

[19] = target: Nuclear receptor subfamily 1 group I member 2 (Homo sapiens) (UniProt O75469); assay: Human pregnane X receptor (PXR) activation by small molecules, qHTS assay (AID 1346985); note: nearly all actives have a fitted effect of over 40% in size
In short: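 DPX-2 cells (HepG2 co-transfected with a PXR response element and a CYP3A4-promoter luciferase construct) were seeded at 2,000 per well, rested 5 hr at 37C, then exposed to DMSO-dissolved compounds for 24 hr. Activation was read as luciferase luminescence.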

[20] = target: Acetylcholinesterase (Homo sapiens) (UniProt P22303); assay: Acetylcholinesterase (AChE) small molecule antagonists: colormetric cell-based qHTS assay (AID 1347395; calls by dose curve; note: nearly all actives have a fitted effect of over 30% in size)
Sequence of Acetylcholinesterase (Homo sapiens) (P22303 whole entry, looked up): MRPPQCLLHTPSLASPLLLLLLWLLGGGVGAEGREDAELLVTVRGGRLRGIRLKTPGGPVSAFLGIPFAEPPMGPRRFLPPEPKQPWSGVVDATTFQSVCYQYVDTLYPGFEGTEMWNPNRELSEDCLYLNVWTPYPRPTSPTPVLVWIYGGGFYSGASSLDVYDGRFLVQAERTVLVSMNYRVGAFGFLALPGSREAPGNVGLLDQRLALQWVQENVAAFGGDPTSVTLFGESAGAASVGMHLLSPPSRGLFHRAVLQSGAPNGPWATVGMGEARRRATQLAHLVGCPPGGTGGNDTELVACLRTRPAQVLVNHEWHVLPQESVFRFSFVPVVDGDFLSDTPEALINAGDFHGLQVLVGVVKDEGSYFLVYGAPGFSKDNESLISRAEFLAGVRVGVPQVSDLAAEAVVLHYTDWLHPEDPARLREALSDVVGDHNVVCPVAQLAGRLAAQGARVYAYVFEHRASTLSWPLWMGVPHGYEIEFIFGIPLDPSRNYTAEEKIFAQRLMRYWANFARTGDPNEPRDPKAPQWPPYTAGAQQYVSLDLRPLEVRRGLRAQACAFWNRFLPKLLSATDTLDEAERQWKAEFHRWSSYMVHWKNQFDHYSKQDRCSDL
In short: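 Homogeneous whole-cell format. SH-SY5Y cells seeded overnight, dosed with compound (30 min, 37 C, 5% CO2), then given DTNB/acetylthiocholine cocktail for 90 min at 37 C; colorimetric signal.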
% is set by controls: 0 for no effect and ±100 for the full control effect.

FC(F)OC(F)(F)C(F)Cl (stereo not given)
inactive: Potency [1] | Potency [2] | Potency [3] | Potency [4] | Potency [5] | Potency [6] | Potency [7] | outcome [8] | Potency [9] | outcome [10] | Potency [11] | Potency [12] | Potency [13] | Potency [14] | Potency [15] | Potency [16] | max activation [17] -2.15% | outcome [18] | Potency [19] | Potency [20]

Cc1cnc(C2=NC(C)(C(C)C)C(=O)N2)c(C(=O)O)c1 (stereo not given)
inactive: Potency [1] | Potency [2] | Potency [3] | Potency [4] | Potency [5] | Potency [6] | Potency [7] | outcome [8] | Potency [9] | outcome [10] | Potency [11] | Potency [12] | Potency [13] | Potency [14] | Potency [15] | Potency [16] | Potency [20]

C[N+]1(CCC(C(N)=O)(c2ccccc2)c2ccccc2)CCCCC1
inactive: Potency [1] | Potency [2] | Potency [3] | Potency [4] | Potency [5] | Potency [6] | Potency [7] | outcome [8] | Potency [9] | outcome [10] | Potency [11] | Potency [12] | Potency [13] | Potency [14] | Potency [15] | Potency [16] | max activation [17] -4.99% | outcome [18] | Potency [19] | Potency [20]

CCCC(C)(COC(N)=O)COC(=O)NC(C)C (stereo not given)
inactive: Potency [1] | Potency [2] | Potency [3] | Potency [4] | Potency [5] | Potency [6] | Potency [7] | outcome [8] | Potency [9] | outcome [10] | Potency [11] | Potency [12] | Potency [13] | Potency [14] | Potency [15] | Potency [16] | Potency [20]

c1ccc2c(c1)sc1ccccc12
inactive: Potency [1] | Potency [2] | Potency [3] | Potency [4] | Potency [5] | Potency [6] | Potency [7] | outcome [8] | Potency [9] | outcome [10] | Potency [11] | Potency [12] | Potency [13] | Potency [14] | Potency [15] | Potency [16] | max activation [17] -3.19% | outcome [18] | Potency [19] | Potency [20]

CCCC[P+](CC)(CCCC)CCCC (tested in a mixture with another compound)
inactive: Potency [1] | Potency [2] | Potency [3] | Potency [4] | Potency [5] | Potency [6] | Potency [7] | outcome [8] | Potency [9] | outcome [10] | Potency [11] | Potency [12] | Potency [13] | Potency [14] | Potency [15] | Potency [16]
